# In PubChem BioAssay (EPA / NIEHS):
# Records with an inconclusive call do not appear. The source made the active and inactive calls. The calls were made as follows: active = hit-call score of the fitted dose curve at least 0.9, where 1 is the maximum; inconclusive = response in the unintended direction; inactive = score below 0.9.
# Columns and labels:
# [1] = biological target: human Retinoic Acid Receptor beta (RARb), RARB (gene 5915) (UniProt P10826); assay: ATG_RARb_TRANS: Attagene TRANS-FACTORIAL HepG2 Assay for human Retinoic Acid Receptor beta (AID 2283004)
# human Retinoic Acid Receptor beta (RARb), RARB (gene 5915), sequence (P10826 whole entry, looked up, the tested form may be a part): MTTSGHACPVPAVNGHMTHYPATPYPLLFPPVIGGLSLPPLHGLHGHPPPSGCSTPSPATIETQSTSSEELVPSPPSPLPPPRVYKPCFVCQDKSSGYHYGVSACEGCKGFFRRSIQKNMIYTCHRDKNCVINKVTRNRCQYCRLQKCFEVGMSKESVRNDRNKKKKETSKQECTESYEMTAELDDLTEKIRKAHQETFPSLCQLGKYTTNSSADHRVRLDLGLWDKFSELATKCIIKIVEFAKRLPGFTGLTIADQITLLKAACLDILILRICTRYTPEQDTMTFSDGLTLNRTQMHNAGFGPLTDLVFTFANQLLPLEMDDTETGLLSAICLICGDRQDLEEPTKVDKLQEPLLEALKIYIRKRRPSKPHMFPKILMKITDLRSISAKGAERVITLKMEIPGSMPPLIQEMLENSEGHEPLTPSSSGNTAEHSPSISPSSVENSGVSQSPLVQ
# Outline: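 Induction of reporter mRNA from a chimeric RARb-Gal4 construct was measured by RT-PCR, FAM labelling, HpaI digestion and capillary electrophoresis. Measurements followed 24 h compound treatment of transiently transfected human HepG2 liver cells, with DMSO as baseline.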
# [2] = biological target: Retinoic acid receptor alpha (Homo sapiens) (UniProt P10276); assay: ATG_RARa_TRANS: Attagene TRANS-FACTORIAL HepG2 Assay for human Retinoic Acid Receptor alpha (RARa) (AID 2283005)
# Retinoic acid receptor alpha (Homo sapiens), sequence (P10276 whole entry, looked up, the tested form may be a part): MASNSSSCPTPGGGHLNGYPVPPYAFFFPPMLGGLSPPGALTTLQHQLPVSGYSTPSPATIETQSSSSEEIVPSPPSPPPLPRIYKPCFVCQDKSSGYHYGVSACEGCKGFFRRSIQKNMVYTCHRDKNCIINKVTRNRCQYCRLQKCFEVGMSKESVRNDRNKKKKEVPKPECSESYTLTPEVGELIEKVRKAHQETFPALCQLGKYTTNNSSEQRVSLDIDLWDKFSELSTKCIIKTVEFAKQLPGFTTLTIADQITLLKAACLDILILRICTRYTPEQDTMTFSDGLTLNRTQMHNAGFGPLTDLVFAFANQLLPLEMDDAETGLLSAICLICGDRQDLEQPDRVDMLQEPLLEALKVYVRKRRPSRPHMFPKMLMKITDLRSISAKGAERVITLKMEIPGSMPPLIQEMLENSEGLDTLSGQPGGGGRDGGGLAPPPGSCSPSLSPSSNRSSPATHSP
# Outline: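 Reporter transcripts, measured by RT-PCR with fluorescent labeling and capillary electrophoresis after 24 h dosing, reflect activity of an exogenous human RARa–GAL4 fusion in transiently transfected HepG2. Fitted for increase relative to DMSO.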
# [3] = biological target: human Retinoic Acid Receptor gamma (RARg), RARG (gene 5916) (UniProt P13631); assay: ATG_RARg_TRANS: Attagene TRANS-FACTORIAL HepG2 Assay for human Retinoic Acid Receptor gamma (RARg) (AID 2283009)
# human Retinoic Acid Receptor gamma (RARg), RARG (gene 5916), sequence (P13631 whole entry, looked up, the tested form may be a part): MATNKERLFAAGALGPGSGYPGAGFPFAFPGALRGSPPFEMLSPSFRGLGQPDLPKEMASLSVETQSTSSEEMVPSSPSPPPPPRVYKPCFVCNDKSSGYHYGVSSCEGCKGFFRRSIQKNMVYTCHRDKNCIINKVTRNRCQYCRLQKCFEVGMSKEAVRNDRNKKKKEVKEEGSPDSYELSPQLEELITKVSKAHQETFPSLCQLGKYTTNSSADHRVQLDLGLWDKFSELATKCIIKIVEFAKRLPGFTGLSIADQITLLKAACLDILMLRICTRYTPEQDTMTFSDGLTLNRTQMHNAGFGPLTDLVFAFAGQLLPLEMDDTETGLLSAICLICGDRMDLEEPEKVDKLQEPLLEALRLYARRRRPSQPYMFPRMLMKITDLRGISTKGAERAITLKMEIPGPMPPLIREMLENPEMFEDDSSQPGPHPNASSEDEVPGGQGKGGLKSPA
# Outline: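 Transactivation of exogenous RARg-Gal4 fusion measured as reporter transcript induction after 24 h in transfected HepG2 cells. RNA reverse-transcribed, amplified, fluorescently labeled and resolved by capillary electrophoresis; increase relative to DMSO.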
# [4] = biological target: Peroxisome proliferator-activated receptor gamma (Homo sapiens) (UniProt P37231); assay: ATG_PPARg_TRANS: Attagene TRANS-FACTORIAL HepG2 Assay for human Peroxisome Proliferator-activated Receptor-gamma (PPARg) (AID 2283007)
# Peroxisome proliferator-activated receptor gamma (Homo sapiens), sequence (P37231 whole entry, looked up, the tested form may be a part): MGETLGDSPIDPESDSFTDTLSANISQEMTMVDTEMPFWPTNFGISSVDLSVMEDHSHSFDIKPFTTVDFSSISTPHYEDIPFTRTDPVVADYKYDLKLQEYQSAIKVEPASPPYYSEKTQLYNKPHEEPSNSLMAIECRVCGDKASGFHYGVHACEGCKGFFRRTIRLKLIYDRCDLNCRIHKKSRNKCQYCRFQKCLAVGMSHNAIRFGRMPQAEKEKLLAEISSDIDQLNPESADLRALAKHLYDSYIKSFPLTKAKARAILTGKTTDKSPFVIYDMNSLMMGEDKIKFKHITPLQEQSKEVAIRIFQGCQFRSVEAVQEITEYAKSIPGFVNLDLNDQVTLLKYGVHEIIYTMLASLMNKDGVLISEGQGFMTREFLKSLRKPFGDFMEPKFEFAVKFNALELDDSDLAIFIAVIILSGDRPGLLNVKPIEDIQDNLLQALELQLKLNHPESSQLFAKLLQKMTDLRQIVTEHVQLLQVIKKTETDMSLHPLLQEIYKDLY
# Outline: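 Liver-derived HepG2 cells expressing an exogenous NR-Gal4 chimera alongside GAL4-UAS reporter genes; 24 h exposure. Fluorescence of reporter RT-PCR products, separated by capillary electrophoresis, gives mRNA induction relative to DMSO.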
# [5] = biological target: human RAR-related Orphan Receptor beta (RORb), RORB (gene 6096) (UniProt Q92753); assay: ATG_RORb_TRANS: Attagene TRANS-FACTORIAL HepG2 Assay for human RAR-related Orphan Receptor beta (RORb) (AID 2283010)
# human RAR-related Orphan Receptor beta (RORb), RORB (gene 6096), sequence (Q92753 whole entry, looked up, the tested form may be a part): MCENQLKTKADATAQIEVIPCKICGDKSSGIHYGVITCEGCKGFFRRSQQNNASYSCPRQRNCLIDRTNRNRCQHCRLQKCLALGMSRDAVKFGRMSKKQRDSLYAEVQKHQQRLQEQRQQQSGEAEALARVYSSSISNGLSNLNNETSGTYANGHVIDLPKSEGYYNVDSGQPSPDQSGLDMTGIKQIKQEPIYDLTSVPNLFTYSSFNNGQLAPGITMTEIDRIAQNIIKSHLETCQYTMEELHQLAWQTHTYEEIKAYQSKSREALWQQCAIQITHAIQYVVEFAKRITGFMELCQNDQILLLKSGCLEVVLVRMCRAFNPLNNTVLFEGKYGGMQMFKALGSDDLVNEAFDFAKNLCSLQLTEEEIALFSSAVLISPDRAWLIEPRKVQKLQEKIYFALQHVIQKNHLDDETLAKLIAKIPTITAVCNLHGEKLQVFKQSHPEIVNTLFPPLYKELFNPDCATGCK
# Outline: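 Read-out is reporter mRNA induction, quantified by RT-PCR with fluorescent capillary electrophoresis, 24 h post-dose in transiently transfected HepG2 expressing exogenous NR-Gal4 chimera. Activity fitted upward versus DMSO.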
# [6] = biological target: Nuclear receptor subfamily 1 group I member 2 (Homo sapiens) (UniProt O75469); assay: ATG_PXR_TRANS: Attagene TRANS-FACTORIAL HepG2 Assay for human Pregnane X Receptor (PXR) (AID 2283008)
# Nuclear receptor subfamily 1 group I member 2 (Homo sapiens), sequence (O75469 whole entry, looked up, the tested form may be a part): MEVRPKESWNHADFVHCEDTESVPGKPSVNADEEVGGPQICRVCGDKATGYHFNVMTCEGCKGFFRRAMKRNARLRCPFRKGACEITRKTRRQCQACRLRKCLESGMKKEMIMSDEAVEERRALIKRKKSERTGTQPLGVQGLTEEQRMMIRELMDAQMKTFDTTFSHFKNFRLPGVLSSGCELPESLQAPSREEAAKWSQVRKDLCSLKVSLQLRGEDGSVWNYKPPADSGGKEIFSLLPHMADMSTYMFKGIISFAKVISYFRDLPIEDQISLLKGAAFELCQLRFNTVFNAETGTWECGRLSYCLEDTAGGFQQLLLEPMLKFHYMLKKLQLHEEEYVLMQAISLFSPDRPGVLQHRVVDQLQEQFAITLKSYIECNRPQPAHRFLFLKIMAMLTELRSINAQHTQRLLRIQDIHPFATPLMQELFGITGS
# Outline: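 Transient HepG2 transfectants carrying multiplexed reporter transcription units; PXR activity read through a Gal4 chimera. 24 h exposure. RT-PCR/CE fluorescence; upward curve fit referenced to DMSO.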
smiles,measurement,setting,value
O=c1n(CCO)c(=O)n(CCO)c(=O)n1CCO,outcome,[1],inactive
same,outcome,[2],inactive
same,outcome,[3],inactive
C=C(C)c1cccc(C(C)(C)N=C=O)c1,outcome,[1],inactive
same,AC50,[4],5.62 µM (active)
same,outcome,[3],inactive
CO[Si](CCC1CCC2OC2C1)(OC)OC (stereo unspecified),outcome,[4],inactive
CC=CC(=O)N(CC)c1ccccc1C,outcome,[1],inactive
same,outcome,[4],inactive
same,outcome,[5],inactive
CC(C)(C)c1n[nH]c(=O)n(N)c1=O,outcome,[1],inactive
same,outcome,[4],inactive
same,outcome,[6],inactive
same,outcome,[3],inactive
CC(=O)OCc1ccco1,outcome,[4],inactive
same,outcome,[6],inactive
CC1(C)[C@H]2CC[C@]1(C)C(=O)C2,outcome,[1],inactive
same,outcome,[3],inactive
CC(C)CC(O)Cc1ccccc1 (stereo unspecified),outcome,[4],inactive
same,outcome,[6],inactive
same,outcome,[3],inactive
CNC(=S)N(C)C,outcome,[4],inactive
same,outcome,[6],inactive
CC(C)c1ccc2cc(C(C)C)ccc2c1,outcome,[4],inactive
same,AC50,[6],7.42 µM (active)
same,outcome,[5],inactive
Cc1cc(C)c(C)c(O)c1,outcome,[1],inactive
same,outcome,[4],inactive
same,outcome,[6],inactive
C[Si](C)(CCCN)O[Si](C)(C)CCCN,outcome,[4],inactive
same,outcome,[6],inactive
same,outcome,[3],inactive
CC(C)(C)c1ccc(N)cc1,outcome,[4],inactive
same,outcome,[6],inactive
same,outcome,[5],inactive
Cc1ccc([N+](=O)[O-])cc1S(=O)(=O)O,outcome,[6],inactive
same,outcome,[5],inactive
C=C(C)[C@@H]1CCC2=CCC[C@@H](C)[C@]2(C)C1,outcome,[4],inactive
Cc1cc(=O)n(-c2ccccc2)n1C,outcome,[3],inactive
CC(C)=CCC/C(C)=C\C#N,outcome,[1],inactive
same,outcome,[4],inactive
